# Data taken from publication PMC7862700, “An all-to-all approach to the identification of sequence-specific readers for epigenetic DNA modifications on cytosine”.
# What was measured:
# Experiment in all cases: DAPPL (digital affinity profiling via proximity ligation, sequencing); 10 mM Tris-HCl pH 7.5, 50 mM NaCl, 1 mM DTT, 4% glycerol, room temperature, 30 min; GST-TFs on glutathione beads, 16-mer random dsDNA library, 0.1% formaldehyde crosslink after washing; high values mean tight binding
# [1] = target: T1, FEV (Homo sapiens, UniProt Q99581 1-238); details: protein: recombinant; tags: N-terminal GST; dsDNA, one strand shown
# T1 sequence: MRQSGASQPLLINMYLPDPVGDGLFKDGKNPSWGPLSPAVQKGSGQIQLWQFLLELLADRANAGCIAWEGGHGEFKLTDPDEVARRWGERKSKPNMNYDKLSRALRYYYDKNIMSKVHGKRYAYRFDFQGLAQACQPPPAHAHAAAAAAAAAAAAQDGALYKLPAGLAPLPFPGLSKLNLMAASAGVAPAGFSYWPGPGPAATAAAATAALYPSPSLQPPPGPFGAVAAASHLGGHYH
# Method in brief: (§1)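 The binding signal reported is, for every hexamer, its read frequency for a factor over its read frequency for the tag-only sample. Reads came from pools of yeast-expressed, GST-fused human transcription factors on glutathione beads, barcoded with DNA and mixed with that sample, which were incubated with 200 nmole of a random double-stranded 16-mer DNA library in Tris/NaCl/DTT/glycerol buffer at room temperature for 30 min. After washing, the pools were crosslinked with 0.1% formaldehyde, proximity-ligated with BsaI/T4 ligase for 1 h at 37 °C, PCR-amplified and sequenced on an Illumina NextSeq500.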
# [2] = target: ETV5 (Homo sapiens, UniProt P41161 1-510); details: protein: recombinant; tags: N-terminal GST; dsDNA, one strand shown
# Chain of ETV5 (P41161 whole entry): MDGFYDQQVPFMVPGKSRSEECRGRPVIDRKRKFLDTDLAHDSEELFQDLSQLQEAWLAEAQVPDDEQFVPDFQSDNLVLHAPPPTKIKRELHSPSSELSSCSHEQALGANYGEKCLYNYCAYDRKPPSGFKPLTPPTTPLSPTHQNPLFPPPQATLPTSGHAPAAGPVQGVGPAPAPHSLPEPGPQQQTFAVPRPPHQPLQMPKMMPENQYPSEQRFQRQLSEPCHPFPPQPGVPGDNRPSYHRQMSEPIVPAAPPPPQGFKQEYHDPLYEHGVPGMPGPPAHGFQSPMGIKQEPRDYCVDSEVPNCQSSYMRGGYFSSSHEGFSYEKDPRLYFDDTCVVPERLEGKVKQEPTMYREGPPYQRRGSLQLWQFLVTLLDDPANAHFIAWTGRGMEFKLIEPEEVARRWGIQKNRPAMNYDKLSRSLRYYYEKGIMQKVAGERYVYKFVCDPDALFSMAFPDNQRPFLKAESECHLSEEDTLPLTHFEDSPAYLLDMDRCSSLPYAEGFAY
# Method in brief: as §1
# [3] = target: HSF1 (Homo sapiens, UniProt Q00613 1-529); details: protein: recombinant; tags: N-terminal GST; chain copies: 3; dsDNA, one strand shown
# Chain of HSF1 (Q00613 whole entry): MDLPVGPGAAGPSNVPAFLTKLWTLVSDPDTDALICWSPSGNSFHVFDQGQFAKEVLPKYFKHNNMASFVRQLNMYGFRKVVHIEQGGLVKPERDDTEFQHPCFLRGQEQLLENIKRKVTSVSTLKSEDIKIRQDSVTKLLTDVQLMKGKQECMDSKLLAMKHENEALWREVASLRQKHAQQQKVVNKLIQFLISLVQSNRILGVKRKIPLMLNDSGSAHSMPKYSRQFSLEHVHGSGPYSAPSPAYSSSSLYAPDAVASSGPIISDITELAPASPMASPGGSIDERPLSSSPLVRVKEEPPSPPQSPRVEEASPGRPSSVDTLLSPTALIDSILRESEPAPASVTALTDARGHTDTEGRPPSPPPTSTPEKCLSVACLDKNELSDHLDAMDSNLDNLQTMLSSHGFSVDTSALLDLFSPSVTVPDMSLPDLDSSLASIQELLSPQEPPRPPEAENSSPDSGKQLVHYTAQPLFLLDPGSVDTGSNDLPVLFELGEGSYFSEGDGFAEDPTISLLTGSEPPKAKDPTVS
# Method in brief: as §1
# [4] = target: T2, SPIC (Homo sapiens, UniProt Q8N5J4 1-248); details: protein: recombinant; tags: N-terminal GST; dsDNA, one strand shown
# T2 sequence: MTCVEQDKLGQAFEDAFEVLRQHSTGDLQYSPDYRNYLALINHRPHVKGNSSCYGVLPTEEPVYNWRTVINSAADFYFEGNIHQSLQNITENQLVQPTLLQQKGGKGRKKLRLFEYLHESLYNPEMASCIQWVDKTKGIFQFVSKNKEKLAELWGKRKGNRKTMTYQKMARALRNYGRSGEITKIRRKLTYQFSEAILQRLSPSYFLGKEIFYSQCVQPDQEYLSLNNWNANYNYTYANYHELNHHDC
# Method in brief: as §1
# [5] = target: ELF4 (Homo sapiens, UniProt Q99607 1-663); details: protein: recombinant; tags: N-terminal GST; dsDNA, one strand shown
# Chain of ELF4 (Q99607 whole entry): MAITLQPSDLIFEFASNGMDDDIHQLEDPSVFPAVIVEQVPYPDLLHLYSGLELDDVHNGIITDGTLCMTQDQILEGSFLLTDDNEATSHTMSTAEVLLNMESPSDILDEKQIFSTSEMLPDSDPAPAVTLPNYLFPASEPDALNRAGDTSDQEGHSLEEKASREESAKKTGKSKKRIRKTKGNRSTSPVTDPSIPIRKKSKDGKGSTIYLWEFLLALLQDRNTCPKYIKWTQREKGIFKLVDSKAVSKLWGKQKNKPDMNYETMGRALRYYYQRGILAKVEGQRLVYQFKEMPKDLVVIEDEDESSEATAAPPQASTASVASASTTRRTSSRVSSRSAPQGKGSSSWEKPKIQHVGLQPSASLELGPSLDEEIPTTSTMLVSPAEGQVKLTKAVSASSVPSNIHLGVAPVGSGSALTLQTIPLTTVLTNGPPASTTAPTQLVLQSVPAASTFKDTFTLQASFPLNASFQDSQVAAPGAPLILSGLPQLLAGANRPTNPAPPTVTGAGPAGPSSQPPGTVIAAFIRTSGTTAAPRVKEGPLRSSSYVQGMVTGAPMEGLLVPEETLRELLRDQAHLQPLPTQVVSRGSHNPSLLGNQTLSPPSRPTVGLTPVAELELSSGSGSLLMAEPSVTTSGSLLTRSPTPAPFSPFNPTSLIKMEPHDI
# Method in brief: as §1
# [6] = target: T3, ELK4 (Homo sapiens, UniProt P28324-2 1-405); details: protein: recombinant; tags: N-terminal GST; dsDNA, one strand shown
# T3 sequence: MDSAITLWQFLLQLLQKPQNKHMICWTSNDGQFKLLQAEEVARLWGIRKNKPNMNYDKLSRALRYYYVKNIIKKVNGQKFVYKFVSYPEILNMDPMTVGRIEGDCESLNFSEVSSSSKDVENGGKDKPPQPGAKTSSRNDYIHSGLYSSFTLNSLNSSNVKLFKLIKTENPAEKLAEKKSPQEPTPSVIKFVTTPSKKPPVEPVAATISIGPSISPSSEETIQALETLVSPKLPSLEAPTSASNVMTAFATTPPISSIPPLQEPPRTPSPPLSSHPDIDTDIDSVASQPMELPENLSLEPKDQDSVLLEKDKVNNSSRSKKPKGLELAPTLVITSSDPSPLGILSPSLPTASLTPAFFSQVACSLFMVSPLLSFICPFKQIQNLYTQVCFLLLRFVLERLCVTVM
# Method in brief: as §1
# [7] = target: T4, ETV2 (Homo sapiens, UniProt O00321 1-342); details: protein: recombinant; tags: N-terminal GST; dsDNA, one strand shown
# T4 sequence: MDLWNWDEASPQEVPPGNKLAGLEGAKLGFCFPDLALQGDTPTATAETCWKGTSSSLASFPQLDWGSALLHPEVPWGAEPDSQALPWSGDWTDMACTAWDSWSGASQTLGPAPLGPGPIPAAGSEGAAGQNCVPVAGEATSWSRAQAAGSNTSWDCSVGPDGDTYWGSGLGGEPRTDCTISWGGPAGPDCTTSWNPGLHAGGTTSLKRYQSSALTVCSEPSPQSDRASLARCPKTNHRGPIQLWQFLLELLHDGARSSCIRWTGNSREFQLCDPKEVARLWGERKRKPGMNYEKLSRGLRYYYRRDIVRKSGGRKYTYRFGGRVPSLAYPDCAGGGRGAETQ
# Method in brief: as §1
# [8] = target: T5, ELF3 (Homo sapiens, UniProt P78545 1-371); details: protein: recombinant; tags: N-terminal GST; dsDNA, one strand shown
# T5 sequence: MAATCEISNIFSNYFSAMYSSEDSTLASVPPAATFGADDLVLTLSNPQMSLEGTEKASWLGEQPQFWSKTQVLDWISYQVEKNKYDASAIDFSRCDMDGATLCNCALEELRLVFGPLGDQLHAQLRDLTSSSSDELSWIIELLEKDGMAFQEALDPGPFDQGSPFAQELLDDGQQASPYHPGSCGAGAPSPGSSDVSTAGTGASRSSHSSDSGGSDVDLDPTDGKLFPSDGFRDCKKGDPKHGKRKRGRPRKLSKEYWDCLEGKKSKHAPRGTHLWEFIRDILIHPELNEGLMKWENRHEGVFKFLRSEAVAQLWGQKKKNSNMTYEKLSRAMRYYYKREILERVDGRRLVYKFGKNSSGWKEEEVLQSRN
# Method in brief: as §1
# [9] = target: CRX (Homo sapiens, UniProt O43186 1-299); details: protein: recombinant; tags: N-terminal GST; dsDNA, one strand shown
# Chain of CRX (O43186 whole entry): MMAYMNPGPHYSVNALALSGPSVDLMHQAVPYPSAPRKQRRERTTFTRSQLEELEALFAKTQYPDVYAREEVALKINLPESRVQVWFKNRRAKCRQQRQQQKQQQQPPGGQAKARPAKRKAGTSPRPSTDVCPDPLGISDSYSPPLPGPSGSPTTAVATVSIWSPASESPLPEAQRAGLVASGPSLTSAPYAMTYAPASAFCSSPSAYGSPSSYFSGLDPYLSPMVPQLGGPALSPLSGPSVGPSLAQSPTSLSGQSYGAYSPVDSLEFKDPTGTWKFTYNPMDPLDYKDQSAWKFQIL
# Method in brief: as §1
# [10] = target: ETV1 (Homo sapiens, UniProt P50549 1-477); details: protein: recombinant; tags: N-terminal GST; dsDNA, one strand shown
# Chain of ETV1 (P50549 whole entry): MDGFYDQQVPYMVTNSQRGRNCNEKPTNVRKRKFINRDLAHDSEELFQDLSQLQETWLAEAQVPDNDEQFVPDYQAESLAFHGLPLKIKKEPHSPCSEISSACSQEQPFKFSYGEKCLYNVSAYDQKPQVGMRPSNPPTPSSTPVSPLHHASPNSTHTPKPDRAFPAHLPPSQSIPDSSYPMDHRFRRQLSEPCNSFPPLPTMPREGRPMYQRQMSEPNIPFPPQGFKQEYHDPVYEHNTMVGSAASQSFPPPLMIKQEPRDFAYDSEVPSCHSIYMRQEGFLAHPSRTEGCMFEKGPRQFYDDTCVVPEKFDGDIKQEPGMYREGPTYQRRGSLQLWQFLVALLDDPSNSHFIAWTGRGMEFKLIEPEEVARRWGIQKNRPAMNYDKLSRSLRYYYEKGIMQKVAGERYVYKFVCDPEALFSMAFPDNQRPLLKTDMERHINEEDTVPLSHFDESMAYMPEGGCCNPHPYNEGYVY
# Method in brief: as §1
# [11] = target: T6, ERF (Homo sapiens, UniProt P50548 1-548); details: protein: recombinant; tags: N-terminal GST; dsDNA, one strand shown
# T6 sequence: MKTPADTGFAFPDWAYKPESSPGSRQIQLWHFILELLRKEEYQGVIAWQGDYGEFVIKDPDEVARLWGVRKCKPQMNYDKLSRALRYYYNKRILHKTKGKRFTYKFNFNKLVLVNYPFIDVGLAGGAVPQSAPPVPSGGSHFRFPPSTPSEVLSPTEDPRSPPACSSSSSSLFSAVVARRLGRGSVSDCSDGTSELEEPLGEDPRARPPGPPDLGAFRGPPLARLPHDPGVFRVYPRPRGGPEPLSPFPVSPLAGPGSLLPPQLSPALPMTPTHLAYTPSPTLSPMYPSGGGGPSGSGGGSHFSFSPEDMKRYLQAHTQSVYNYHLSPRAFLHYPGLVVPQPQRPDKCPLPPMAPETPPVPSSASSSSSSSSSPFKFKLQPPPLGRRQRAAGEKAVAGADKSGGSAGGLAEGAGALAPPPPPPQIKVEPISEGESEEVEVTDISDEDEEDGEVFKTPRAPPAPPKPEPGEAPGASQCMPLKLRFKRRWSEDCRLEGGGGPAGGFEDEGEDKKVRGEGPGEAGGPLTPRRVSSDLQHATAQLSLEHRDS
# Method in brief: as §1
# [12] = target: T7, ETV3L (Homo sapiens, UniProt Q6ZN32 1-361); details: protein: recombinant; tags: N-terminal GST; dsDNA, one strand shown
# T7 sequence: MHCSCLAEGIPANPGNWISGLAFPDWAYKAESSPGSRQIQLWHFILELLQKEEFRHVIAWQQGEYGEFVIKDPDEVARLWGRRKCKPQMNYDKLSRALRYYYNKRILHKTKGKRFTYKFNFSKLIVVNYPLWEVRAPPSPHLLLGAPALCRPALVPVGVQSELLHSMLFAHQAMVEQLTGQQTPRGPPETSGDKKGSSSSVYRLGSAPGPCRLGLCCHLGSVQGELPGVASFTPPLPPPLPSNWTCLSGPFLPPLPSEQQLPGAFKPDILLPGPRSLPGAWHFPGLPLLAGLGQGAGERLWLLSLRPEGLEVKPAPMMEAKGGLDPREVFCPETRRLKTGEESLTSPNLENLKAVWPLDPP
# Method in brief: as §1
# [13] = target: T8, ETS2 (Homo sapiens, UniProt P15036 1-469); details: protein: recombinant; tags: N-terminal GST; dsDNA, one strand shown
# T8 sequence: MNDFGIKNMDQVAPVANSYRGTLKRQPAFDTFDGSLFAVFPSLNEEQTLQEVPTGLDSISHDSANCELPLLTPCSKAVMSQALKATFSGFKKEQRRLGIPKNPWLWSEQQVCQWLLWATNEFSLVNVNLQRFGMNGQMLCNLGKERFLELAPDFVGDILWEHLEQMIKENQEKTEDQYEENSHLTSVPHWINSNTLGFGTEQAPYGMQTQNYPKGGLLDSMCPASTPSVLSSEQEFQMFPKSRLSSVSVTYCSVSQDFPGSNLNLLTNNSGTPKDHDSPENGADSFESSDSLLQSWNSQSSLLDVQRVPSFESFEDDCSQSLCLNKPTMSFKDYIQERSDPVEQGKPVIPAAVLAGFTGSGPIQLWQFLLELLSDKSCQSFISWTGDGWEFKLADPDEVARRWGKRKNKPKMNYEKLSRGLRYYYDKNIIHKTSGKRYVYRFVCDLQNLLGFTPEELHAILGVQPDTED
# Method in brief: as §1
# [14] = target: T9, SPDEF (Homo sapiens, UniProt O95238 1-335); details: protein: recombinant; tags: N-terminal GST; dsDNA, one strand shown
# T9 sequence: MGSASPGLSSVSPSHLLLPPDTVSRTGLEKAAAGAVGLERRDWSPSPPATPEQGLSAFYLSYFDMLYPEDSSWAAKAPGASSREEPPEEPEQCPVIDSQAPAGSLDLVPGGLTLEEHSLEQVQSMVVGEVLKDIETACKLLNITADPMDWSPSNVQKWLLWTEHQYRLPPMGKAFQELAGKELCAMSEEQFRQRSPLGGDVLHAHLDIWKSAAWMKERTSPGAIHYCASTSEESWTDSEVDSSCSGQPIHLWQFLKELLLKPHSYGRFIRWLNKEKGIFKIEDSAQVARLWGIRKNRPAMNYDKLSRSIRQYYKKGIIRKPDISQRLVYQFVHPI
# Method in brief: as §1
# [15] = target: T10, ETV7 (Homo sapiens, UniProt Q9Y603 1-341); details: protein: recombinant; tags: N-terminal GST; dsDNA, one strand shown
# T10 sequence: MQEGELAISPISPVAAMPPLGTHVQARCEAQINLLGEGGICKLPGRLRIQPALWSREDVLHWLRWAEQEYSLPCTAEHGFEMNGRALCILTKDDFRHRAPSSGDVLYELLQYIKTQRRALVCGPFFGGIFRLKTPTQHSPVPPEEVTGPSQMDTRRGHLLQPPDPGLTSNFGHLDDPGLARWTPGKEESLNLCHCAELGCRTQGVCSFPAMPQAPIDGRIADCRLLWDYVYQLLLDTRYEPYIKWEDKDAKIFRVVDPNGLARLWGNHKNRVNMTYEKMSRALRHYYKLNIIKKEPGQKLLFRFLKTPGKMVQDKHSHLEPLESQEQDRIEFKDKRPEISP
# Method in brief: as §1
# [16] = target: T11, ELF5 (Homo sapiens, UniProt Q9UKW6-2 1-255); details: protein: recombinant; tags: N-terminal GST; dsDNA, one strand shown
# T11 sequence: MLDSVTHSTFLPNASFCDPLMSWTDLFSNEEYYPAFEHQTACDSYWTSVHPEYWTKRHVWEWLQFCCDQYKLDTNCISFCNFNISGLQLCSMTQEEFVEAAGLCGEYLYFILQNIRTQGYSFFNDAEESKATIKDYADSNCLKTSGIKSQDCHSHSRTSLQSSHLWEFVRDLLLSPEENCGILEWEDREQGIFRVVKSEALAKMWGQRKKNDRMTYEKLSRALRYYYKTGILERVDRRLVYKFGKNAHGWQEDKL
# Method in brief: as §1
# [17] = target: T12, ETV3 (Homo sapiens, UniProt P41162-2 1-143); details: protein: recombinant; tags: N-terminal GST; dsDNA, one strand shown
# T12 sequence: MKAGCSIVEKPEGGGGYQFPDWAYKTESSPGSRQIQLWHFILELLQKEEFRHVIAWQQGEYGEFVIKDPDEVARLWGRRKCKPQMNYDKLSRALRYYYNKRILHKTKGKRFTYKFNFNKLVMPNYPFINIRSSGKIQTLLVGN
# Method in brief: as §1
# [18] = target: ETV6 (Homo sapiens, UniProt P41212 1-452); details: protein: recombinant; tags: N-terminal GST; dsDNA, one strand shown
# Chain of ETV6 (P41212 whole entry): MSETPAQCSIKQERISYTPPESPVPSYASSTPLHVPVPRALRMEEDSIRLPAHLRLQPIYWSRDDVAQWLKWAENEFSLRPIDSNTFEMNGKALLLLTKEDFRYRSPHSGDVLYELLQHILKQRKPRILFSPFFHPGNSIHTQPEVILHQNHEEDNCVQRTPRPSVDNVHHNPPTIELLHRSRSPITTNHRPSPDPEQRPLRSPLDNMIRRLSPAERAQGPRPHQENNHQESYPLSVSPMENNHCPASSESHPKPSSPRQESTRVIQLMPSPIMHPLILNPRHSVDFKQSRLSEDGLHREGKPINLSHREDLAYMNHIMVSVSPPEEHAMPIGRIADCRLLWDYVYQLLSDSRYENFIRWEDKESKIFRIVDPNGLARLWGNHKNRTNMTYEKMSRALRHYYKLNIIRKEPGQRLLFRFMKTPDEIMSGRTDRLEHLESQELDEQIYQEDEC
# Method in brief: as §1
sequence,measurement,setting,value
CTAGGT,binding signal,[1],"1.07 fold enrichment (6-mer frequency, TF over GST control)"
same,binding signal,[2],"1.18 fold enrichment (6-mer frequency, TF over GST control)"
same,binding signal,[3],"1.19 fold enrichment (6-mer frequency, TF over GST control)"
same,binding signal,[4],"1.26 fold enrichment (6-mer frequency, TF over GST control)"
same,binding signal,[5],"1.12 fold enrichment (6-mer frequency, TF over GST control)"
same,binding signal,[6],"1.18 fold enrichment (6-mer frequency, TF over GST control)"
same,binding signal,[7],"1.07 fold enrichment (6-mer frequency, TF over GST control)"
same,binding signal,[8],"1.18 fold enrichment (6-mer frequency, TF over GST control)"
same,binding signal,[9],"1.05 fold enrichment (6-mer frequency, TF over GST control)"
same,binding signal,[10],"1.1 fold enrichment (6-mer frequency, TF over GST control)"
same,binding signal,[11],"1.03 fold enrichment (6-mer frequency, TF over GST control)"
same,binding signal,[12],"1.16 fold enrichment (6-mer frequency, TF over GST control)"
same,binding signal,[13],"1.11 fold enrichment (6-mer frequency, TF over GST control)"
same,binding signal,[14],"1.17 fold enrichment (6-mer frequency, TF over GST control)"
same,binding signal,[15],"1.1 fold enrichment (6-mer frequency, TF over GST control)"
same,binding signal,[16],"1.01 fold enrichment (6-mer frequency, TF over GST control)"
same,binding signal,[17],"1.14 fold enrichment (6-mer frequency, TF over GST control)"
same,binding signal,[18],"1.11 fold enrichment (6-mer frequency, TF over GST control)"
